Source: PubChem
An excerpt weighted towards active compounds, which were near 18% of everything screened.
TDP1 cell noCPT: qHTS for Inhibitors of human tyrosyl-DNA phosphodiesterase 1 (TDP1): qHTS in cells in absence of CPT; DT40 Tdp1-/- hTDP1 cells, no CPT, ATP luminescence, 48 h; Potency, µM (doses to about 46.2 µM), inactives show at the highest dose activity change, negative = growth inhibition, most hits filed as inhibitors; 420,000 tested, 15% active; AID 686978, 2013; also: potency is read from the fitted curve at half-maximal effect; nearly all actives have a fitted effect of over 55% in size
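Stably hTDP1-transfected Tdp1-null chicken DT40 cells were treated with library compounds minus camptothecin and grown for at least 48 hr at 37 °C, after which cellular ATP was quantified by luminescence.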
IL-1B inflam inh: inhibitors of inflammasome signaling (IL-1 beta secretion); THP-1 LPS/ATP IL-1B secretion, AlphaLISA, 16 h; stronger effect = lower value; activity change, % at 57.5 µM; 360,000 tested, 4.7% active; in the data active = activity change below about -50%; inconclusive = mostly about -30% to -49%
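Secreted IL-1B measured by AlphaLISA bead assay after 16 h compound exposure of THP-1 cells; compounds (final up to 57.5 uM) added 1 h before LPS (250 ng/mL) and ATP (1.25 mM) stimulation; lower signal means less secretion.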
LDHA block: blocks human lactate dehydrogenase A; P00338; purified LDHA, NADH/diaphorase-resazurin fluorescence; stronger effect = lower value; activity change, % (values are at about 110 or 230 µM); 480,000 tested, 0.15% active; AID 1347041; in the data active = activity change below about -30%; inconclusive = mostly about -25% to -30%;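 also: plate controls were DMSO wells for no effect and wells without enzyme for full effect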
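LDH5 2 nM; NADH 0.06 mM, pyruvate 0.2 mM; 200 mM Tris pH 7.4, EDTA, Tween-20; 5 min RT. Detection: diaphorase 0.133 mg/mL + resazurin 37 µM, fluorescence ex540/em590 at 0 and 20 min; normalized to enzyme-free and DMSO wells.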
DT40 TDP1 CPT: growth inhibition of DT40 Tdp1-/-;hTDP1 cells with camptothecin (screen for TDP1 inhibitors); AID 686979; 420,000 tested, 12% active; chicken DT40 Tdp1-/-;hTDP1 cells + 20 nM CPT, ATP luminescence, 48 h; Potency, µM (top dose mostly 46.2 µM), for the others: at the top dose activity change, negative = growth inhibition, most hits filed as inhibitors; also: potency is read from the fitted curve at half-maximal effect; nearly all actives have a fitted effect of over 55% in size
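Cell growth measured by CellTiter-Glo luminescence after a minimum 48 h, 37 C compound exposure with 20 nM CPT in Tdp1-knockout DT40 cells stably expressing hTDP1, seeded 400/well; qHTS titration format.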
Gal4-VP16 FLuc: counter-screen for ROR gamma inhibitors: Gal4-VP16 reporter; 310,000 tested, 3.5% active; AID 2546; Drosophila S2 Gal4-VP16 UAS-luciferase, luminescence, 20 h; Potency, µM (titrated, usually from 53.6 µM), inactives show at the top dose activity, negative = inhibition, usual class: inhibitors;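 also: Gal4-VP16 expression switched on by copper sulfate through the metallothionein promoter; potency is read from the fitted curve at half-maximal effect; nearly all actives have a fitted effect of over 50% in size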
RORgamma inh: ROR gamma (mouse) transcription inhibition | Drosophila S2 Gal4-RORgamma UAS-luciferase reporter, 20 h | Potency, µM (top dose mostly 53.6 µM), for inactives: at the top dose activity change, negative = inhibition, actives largely listed as inhibitors | 310,000 tested, 5.4% active | P51450; also: potency is read from the fitted curve at half-maximal effect; nearly all actives have a fitted effect of over 60% in size
Target sequence (P51450 whole entry, looked up, the tested form may be a part): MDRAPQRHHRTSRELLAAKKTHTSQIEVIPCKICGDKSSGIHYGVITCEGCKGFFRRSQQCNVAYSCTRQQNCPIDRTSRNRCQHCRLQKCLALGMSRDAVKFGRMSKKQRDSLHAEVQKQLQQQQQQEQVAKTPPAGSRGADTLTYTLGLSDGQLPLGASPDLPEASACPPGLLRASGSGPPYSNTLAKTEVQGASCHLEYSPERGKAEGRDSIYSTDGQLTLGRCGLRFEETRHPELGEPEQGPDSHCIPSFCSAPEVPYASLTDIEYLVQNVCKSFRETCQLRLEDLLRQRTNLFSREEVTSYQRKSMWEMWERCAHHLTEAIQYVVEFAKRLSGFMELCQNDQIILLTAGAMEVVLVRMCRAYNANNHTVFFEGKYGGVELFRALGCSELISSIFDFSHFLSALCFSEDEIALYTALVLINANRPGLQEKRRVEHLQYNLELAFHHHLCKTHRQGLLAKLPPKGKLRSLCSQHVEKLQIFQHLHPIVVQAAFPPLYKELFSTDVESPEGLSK
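Read-out: Photinus luciferase luminescence; inhibitors lower reporter signal. Insect Schneider cells with Gal4-ROR gamma fusion under metallothionein promoter, UAS reporter; 700 uM final copper sulfate induction, 20 hr, ambient temperature.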
* = called active by the depositor; u = inconclusive; x = no result shown; [ ] = remark or other dose. Unless noted, calls follow the shape of the dose curve; as a rule, active = well fitted curve in the direction sought with a large enough effect; inconclusive = small, poorly fitted or top-dose-only effect, or another doubt; inactive = no such curve, though single readings can be large; an effect the other way counts as inactive or inconclusive. Unless noted, % is scaled to controls: 0 for no effect and ±100 for the full control effect.

SMILES | TDP1 cell noCPT | IL-1B inflam inh | LDHA block | DT40 TDP1 CPT | Gal4-VP16 FLuc | RORgamma inh
O=C(CCNC(=O)N1CCN(C(=O)c2cc3ccccc3[nH]2)CC1)N1CCCC1 | x | x | 3.1 | x | x | x
N#CC(c1ccc(F)cc1)c1ccc(C(=O)c2ccccc2)cc1 (configuration not stated) | u | -9.5 | -1.2 | u | u | -26.8%
CCCCn1c(=O)n(CC(O)COc2cccc3ccccc23)c(=O)c2c1ncn2C1CCCC1 (configuration not stated) | x | x | 9.0 | x | x | x
CC1=NN(C(N)=S)C(=O)C1N=Nc1c(Br)cc(Br)cc1Br (configuration not stated) | -28.2% | 8.0 | -4.7 | -28.1% | 1.26µM* | 1.41µM*
COc1ccc(Br)cc1C(=O)Nc1ccc(Cc2ccncc2)cc1 | u | u | -0.3 | u | -1.1% | 17.5%
Cc1cc(C)cc(OCC(O)CN2CCN(Cc3ccc4c(c3)OCO4)CC2)c1 (configuration not stated) | 20.6µM* | -5.1 | -1.2 | 13µM* | -5.7% | 24.2%
Fc1ccc(NC(=S)N2CCOCC2)c(F)c1 | 13.7% | 4.3 | -15.2 | -0.4% | -6.5% | 0.0%
O=C(Cc1ccccc1)NNc1c2ccccc2nc2ccccc12 | u | 17.8 | 1.9 | 20.6µM* | u | u
COc1ccc(NC(=O)c2cc(S(=O)(=O)N3CCCCC3)ccc2C)cc1S(=O)(=O)N1CCOCC1 | -16.6% | 0.5 | -0.1 | -2.7% | x | x
CN(C)C(=O)c1ccc(SC(=S)NCc2ccccc2)cc1 | 5.8µM* | u | -10.1 | 5.8µM* | x | x
COc1cc(NC(=O)c2ccc(C)cc2C)ccc1NC(=O)c1cccs1 | -17.3% | -63.0* | -16.9 | -7.0% | -9.7% | 21.0%
CC(C)(C)OC(=O)NCCCCCc1cn(CC(=O)NCCCCCCCCCCC(=O)N2CCN(C(=O)OC(C)(C)C)CC2)nn1 | 6.51µM* | 22.4 | -2.2 | 5.8µM* | x | x
COc1ccc(OC)c(NC(=O)CCc2c(C)nc3c(-c4ccccc4)c(C)nn3c2C)c1 | 20.6µM* | x | 5.8 | u | x | x
CC(C)CNc1ncnc2c1ncn2[C@H]1CN(CCc2ccccc2)C[C@@H](CO)O1 | -28.1% | -71.1* | -6.3 | -10.3% | x | x
N#Cc1cc(C#N)c(SCC(=O)N2CC(=O)Nc3ccccc32)nc1N | 20.6µM* | -17.9 | 2.1 | 20.6µM* | x | x
CC(C)CN1C(=O)C2(CC(=O)Nc3c2cnn3Cc2ccccc2Cl)c2ccccc21 (configuration not stated) | x | x | -5.4 | x | x | x
O=C(Nc1ccc(Cc2ccncc2)cc1)c1ccc(Br)o1 | -17.3% | u | 3.5 | -7.0% | 23.4% | 41.7%
COc1ccc(S(=O)(=O)N2CCC(C(=O)Nc3ccccc3F)CC2)c2cccnc12 | x | x | 6.8 | x | x | x
CC(C)(C)OC(=O)COC(=O)c1cccnc1Nc1ccccc1F | x | x | 2.0 | x | x | x
Cc1cc(C)n2nc(SCc3ccc(F)cc3Cl)nc2n1 | -12.0% | u | -5.2 | -14.6% | 26.1% | 3.4%
O=C(CCNS(=O)(=O)c1ccc(Cl)cc1)N1CCN(Cc2ccccc2)CC1 | -17.1% | -2.0 | -3.0 | -23.6% | -5.9% | u
CCCCn1c(-c2ccccc2)nnc1-c1ccccc1 | u | -23.6 | 1.0 | u | -13.7% | -28.0%
S=c1[nH]nc(-c2ccccn2)n1/N=C/c1ccc(Br)s1 | -8.3% | 27.7 | -3.2 | 4.5% | 7.94µM* | 7.08µM*
O=[N+]([O-])c1cccc(NC(=S)N2CCCC2)c1 | 19.6% | 18.0 | 0.3 | -16.5% | 5.2% | -2.8%
Cc1ccc(C)c(S(=O)(=O)NCc2ccc(C(=O)N3CCC(Cc4ccccc4)CC3)cc2)c1 | u | -57.5* | 0.9 | u | -24.5% | 39.7%
SMILES | TDP1 cell noCPT | IL-1B inflam inh | LDHA block | DT40 TDP1 CPT | Gal4-VP16 FLuc | RORgamma inh
CCOc1ccc(N/C(SC)=C(/C#N)C(N)=O)cc1 | -12.7% | 0.0 | 0.5 | -10.6% | 0.6% | -5.6%
O=C(NCc1ccc(F)cc1)c1cnc(N2CCOCC2)c2ccccc12 | 16.4µM* | x | -1.7 | u | x | x
O=C(c1cccc(F)c1)N1CCC2(CC1)CN(c1ccc(-c3ccccc3)cc1)C2 | 14.6µM* | x | x | u | 15.8µM* | 10.7%
O=C(CNC(=S)N(Cc1ccccc1)Cc1ccccc1F)NCCc1ccccc1 | u | -18.3 | -3.6 | -24.4% | -27.6% | 12.6µM*
Fc1ccccc1CSCCNC(=S)Nc1ccccc1 | x | x | 2.8 | x | x | x
S=C(N/N=C/c1cccc2ccccc12)Nc1cccc(Cl)c1 | u | 34.7 | -1.5 | -5.5% | 7.94µM* | 0.447µM*
COC(=O)c1c(-c2cccs2)csc1NC(=O)c1ccc(OC)c(OC)c1 | 9.2µM* | x | -1.0 | 11.6µM* | x | x
COc1cc2oc(-c3ccccc3)cc(=O)c2cc1O | 0.2% | x | x | 3.4% | 0.4% | 25.2%
CC(=O)c1ccc(NC(=S)NCCc2ccc(S(N)(=O)=O)cc2)cc1 | u | -25.3 | -0.3 | -26.1% | -11.8% | u
Cc1ccc(S(=O)(=O)NCN2C(=O)c3ccccc3C2=O)cc1 | -22.9% | 0.0 | 1.5 | -2.5% | x | x
CCCCC(CC)CNC(=O)c1ccc2c(=O)n(Cc3ccc(OC)cc3)c(=O)[nH]c2c1 (configuration not stated) | u | x | 2.7 | 20.6µM* | x | x
c1cncc(CNc2ncnc3ccc(-c4cccnc4)cc23)c1 | 11.6µM* | x | -18.3 | 0.0065µM* | 0.8% | u
Oc1ccc(-c2nc(-c3ccc(Cl)cc3)cs2)cc1 | x | x | 0.3 | x | x | x
Cc1ccc(NC(=O)c2sc3ncnc(N(C)C4CCCCC4)c3c2C)c(C)c1 | u | x | -5.6 | u | x | x
COc1ccccc1Cn1c(C(C)C)nc2ccccc21 | u | 1.6 | 1.5 | u | -14.8% | 7.94µM*
CCN1C(=O)N(c2cccc3ccccc23)C(C)=CC1(C)C | 23.1µM* | 6.3 | -3.2 | u | -2.0% | 23.4%
CC(c1ccc(F)cc1)n1c(-c2ccc3ccccc3n2)n[nH]c1=S (configuration not stated) | 1.9% | 19.8 | -4.7 | 6.7% | 3.55µM* | 0.891µM*
O=C(NC1CCN(Cc2ccccc2)CC1)C1CCN(S(=O)(=O)c2cccc3cccnc23)CC1 | 14.6µM* | 30.2 | -14.2 | 18.4µM* | -24.4% | u
CCC(=O)c1ccc(N2CCN(C(=O)c3ccccc3Br)CC2)c(F)c1 | 10.3µM* | -54.6* | -1.3 | u | u | -56.3%
